The nature of assay [1]: rapamycin-like changes in RPL19A-GFP expression – cell-based, S. cerevisiae, multiplex flow cytometry, primary screen (AID 1862).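 Also: lower values mimic rapamycin by blocking the RPL19A rise seen in DMSO cells.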 To be noted: S. cerevisiae RPL19A-GFP strain, flow cytometry fluorescence, 3 h; at 10 µM; stronger effect = lower value.
A short description of assay [2]: TOR pathway GLN3 branch reporter MEP2-GFP changes – S. cerevisiae, multiplex flow cytometry, primary screen (AID 1867;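 active = GFP response, as percent of the DMSO control, above the screen-wide mean plus 3 SD, about 139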;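 also: median GFP channel fluorescence of barcode-gated MEP2-GFP cells measured by flow cytometry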). To be noted: S. cerevisiae MEP2-GFP strain, 3 h, at 10 µM, stronger effect = higher value, 100% means same as DMSO wells.
Assay [3] can be described thus: TOR pathway RTG branch CIT2 reporter changes – S. cerevisiae, GFP fusion, multiplex flow cytometry, primary screen (AID 1870;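 active = percent response above a set limit, the screen-wide mean plus 3 SD, cut at about 130% in these data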;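 also: barcoded CIT2-GFP strain pooled with four other GFP strains with rapamycin as positive control; median GFP fluorescence per well over plate mean of DMSO wells so 100% = DMSO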). To be noted: S. cerevisiae CIT2-GFP expression, 3 h, at 10 µM, stronger effect = higher value.
Assay [4] is described as follows: TOR pathway LAP4-GFP level changes – S. cerevisiae, multiplex flow cytometry, primary screen (AID 1873;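 active = GFP signal, as percent of the solvent control, above the screen mean plus 3 SD, about 149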). Conditions: S. cerevisiae LAP4-GFP expression, 3 h, at 10 µM, stronger effect = higher value. Background: A flow cytometer gives signals particle by particle.
Assay [5] in a line: yeast AGP1-GFP level changes, GLN3 branch – cell-based, multiplex flow cytometry, S. cerevisiae, primary screen (AID 1887;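 active = GFP signal above the screen-wide mean plus 3 SD, that is over about 124.5% of the solvent control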;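 also: AGP1-GFP fusion strain of S. cerevisiae within a five-strain barcoded multiplex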). To be noted: 3 h, at 10 µM, stronger effect = higher value.
Assay [6] is described as follows: reduced mouse 2C T cell binding to pMHC/ICAM-1 vesicles – MLPCN validation set, flow cytometry, LFA-1/ICAM-1 modulator project, pilot screen (AID 2523;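 active = response below a set limit, under 55% cells CD8-positive and vesicle-bound, and CD8 cells' 90th-percentile brightness under 279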;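 as to vesicle binding response: mean PE anti-B7-1 fluorescence of CD8+ cells relative to row control; 100% = QL9-loaded vesicles with DMSO vehicle in the same plate row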). Conditions: 2C mouse CD8+ T cells, at 7 µM, stronger effect = lower value; double positive events: measured here: CD8+/vesicle+ event percentage.
Assay [7] concerns the target Integrin beta-1 (Homo sapiens) + Integrin alpha-4 (Homo sapiens) (UniProt P13612+P05556). The assay is described as follows: alpha4beta1 integrin LIBS antibody binding reduction – U937 cells, HUTS-21 mAb, flow cytometry, validation set, VLA-4 allosteric modulator project, pilot screen (AID 2674;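 active = inhibition above 50%, about 3 SD of the validation set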;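 also: antibody binding induced by the VLA-4 ligand LDV present at three times its Kd; 0% = LDV ligand with antibody and no compound and 100% = antibody without LDV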). Conditions: HUTS-21 LIBS mAb binding, at 6.7 µM, stronger effect = higher value, binding induced by LDV ligand.

Assay [8] is described as follows: calorie-restriction mimetic ROS inhibitors, yeast – validation compound set, pilot screen (AID 2706;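 active = superoxide response below 65% of plate, a cut near 3 SD across the whole screen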;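 also: yeast exposed to compound for one week at 30 degrees C before staining; 100% = mean of all compound wells on the same plate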). Conditions: S. cerevisiae aging, superoxide DHE fluorescence; at 10 µM; stronger effect = lower value.
In assay [9] the target is Beta-adrenergic receptor kinase 1 (Homo sapiens) (UniProt P25098). The assay is described as follows: GRK2 binders displacing RNA aptamer, biochemical, validation, human GRK2, bead flow cytometry (AID 488806;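 active = aptamer binding inhibition above 30%, about 3 SD of noise from non-fluorescent compounds; inactive = inhibition at or below 30%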). Conditions: bead-bound GRK2, FAM-aptamer displacement, at 10 µM, stronger effect = higher value.
Sequence of Beta-adrenergic receptor kinase 1 (Homo sapiens) (P25098 whole entry, looked up): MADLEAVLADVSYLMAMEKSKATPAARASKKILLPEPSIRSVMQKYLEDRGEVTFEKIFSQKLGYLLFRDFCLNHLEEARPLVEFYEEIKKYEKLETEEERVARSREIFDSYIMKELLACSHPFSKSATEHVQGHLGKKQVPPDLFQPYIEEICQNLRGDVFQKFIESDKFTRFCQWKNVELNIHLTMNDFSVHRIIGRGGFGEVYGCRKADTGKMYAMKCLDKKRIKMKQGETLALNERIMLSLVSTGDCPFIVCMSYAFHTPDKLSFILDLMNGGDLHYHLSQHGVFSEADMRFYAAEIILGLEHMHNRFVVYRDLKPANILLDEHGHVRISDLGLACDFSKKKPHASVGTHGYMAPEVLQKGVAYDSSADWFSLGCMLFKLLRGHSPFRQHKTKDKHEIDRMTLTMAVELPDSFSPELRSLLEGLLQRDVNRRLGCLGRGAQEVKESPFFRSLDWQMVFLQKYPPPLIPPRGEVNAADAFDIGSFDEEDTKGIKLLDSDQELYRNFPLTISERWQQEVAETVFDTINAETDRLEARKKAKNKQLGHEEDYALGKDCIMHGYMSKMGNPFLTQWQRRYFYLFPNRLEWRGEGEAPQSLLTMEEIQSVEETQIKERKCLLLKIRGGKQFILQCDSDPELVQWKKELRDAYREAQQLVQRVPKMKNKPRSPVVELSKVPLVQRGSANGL
The target in assay [10] is Beta-2 adrenergic receptor (Homo sapiens) (UniProt P07550). Nature of the assay: agonist-induced loss of surface beta2AR – cell-based, FAP fluorogen, flow cytometry, validation set, pilot screen (AID 504459;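 active = percent response above 42, roughly 3 SD of non-fluorescent test compounds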;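 also: agonist-driven loss of surface beta2AR via internalization measured by FAP dye flow cytometry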). Conditions: Am2.2-beta2AR cells, at 10 µM, stronger effect = higher value.
Sequence of Beta-2 adrenergic receptor (Homo sapiens) (P07550 whole entry, looked up): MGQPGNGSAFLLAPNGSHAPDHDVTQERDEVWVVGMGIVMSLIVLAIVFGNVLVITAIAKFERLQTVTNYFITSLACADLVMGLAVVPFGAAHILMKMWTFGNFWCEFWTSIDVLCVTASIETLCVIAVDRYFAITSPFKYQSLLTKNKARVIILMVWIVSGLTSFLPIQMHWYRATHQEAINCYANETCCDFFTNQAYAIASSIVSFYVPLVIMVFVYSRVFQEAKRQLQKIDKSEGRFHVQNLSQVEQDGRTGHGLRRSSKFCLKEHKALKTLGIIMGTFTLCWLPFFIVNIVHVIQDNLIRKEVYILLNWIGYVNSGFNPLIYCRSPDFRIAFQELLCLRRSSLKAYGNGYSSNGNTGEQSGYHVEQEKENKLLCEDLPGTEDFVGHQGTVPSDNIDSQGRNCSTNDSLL
Assay [11] concerns the target AP-2 complex subunit beta (Homo sapiens) (UniProt P63010). The assay is described as follows: beta-arrestin/AP2 interaction blockers – biochemical, validation set, GST-AP2 beads, flow cytometry, pilot screen (AID 504541;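 active = inhibition above 54%, about 3 SD of non-fluorescent compounds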;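 also: AP2 carries R879A mutation and is captured from E. coli lysate; bead-bound FITC arrestin peptide fluorescence measuring arrestin peptide binding to AP2; 0% = DMSO wells and 100% = excess unlabeled arrestin peptide control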). To be noted: FITC arrestin peptide, at 10 µM, stronger effect = higher value, AP2 beta2 appendage fragment, R879A mutant.
The nature of assay [12]: cytosolic pH regulators acting via V-ATPase – S. cerevisiae, pHLuorin, HTS validation (AID 504600; in the data active = response above about 15%;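 also: plate controls were DMSO for no effect and reference compound for full effect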). Conditions: V-ATPase proton transport, at 10 µM, stronger effect = higher value.
In assay [13] the test system is anti-desmoglein-3 scFv antibody binding to human DSG3. Nature of the assay: blockers of pathogenic pemphigus antibody–desmoglein-3 binding – biochemical, validation compound set, bead-based, flow cytometry, pilot screen (AID 588368;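 active = binding below the plate cutoff, the plate median minus 3 SD, with a reading above zero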;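 also: signal is the median channel fluorescence of bead-bound GFP antibody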). To be noted: Protein G beads, DSG3-Fc, scFv-GFP binding, at 10 µM, stronger effect = lower value.
Assay [14] in a line: Nile Red efflux blockade in pump-expressing yeast – validation compound set, multiplex, phenotypic, pilot screen (AID 588506;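 active = efflux inhibition above 0.42, the validation set average plus 4 SD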;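 also: Nile Red retained in cells so higher fluorescence means more efflux inhibition; 0 = negative control wells and 1 = enniatin B 25 µM full block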). To be noted: S. cerevisiae pump-expressing triplex, Nile Red efflux flow cytometry; at 10 µM; stronger effect = higher value; the pumps come from Candida albicans.
For assay [15], the target named is ATP-binding cassette sub-family B member 6 (Homo sapiens) (UniProt Q9NP58). The assay is described as follows: blockers of ABCB6-driven porphyrin uptake – K562-ABCB6 cells, flow cytometry, validation set, pilot screen (AID 588550;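 active = inhibition above the screen-wide mean plus 3 SD, about 51%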;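 also: 0% = DMSO wells and 100% = benzethonium chloride 70 µM positive control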). Conditions: K562-ABCB6 porphyrin accumulation, 1 h, at 10 µM, stronger effect = higher value.
Sequence of ATP-binding cassette sub-family B member 6 (Homo sapiens) (Q9NP58 whole entry, looked up): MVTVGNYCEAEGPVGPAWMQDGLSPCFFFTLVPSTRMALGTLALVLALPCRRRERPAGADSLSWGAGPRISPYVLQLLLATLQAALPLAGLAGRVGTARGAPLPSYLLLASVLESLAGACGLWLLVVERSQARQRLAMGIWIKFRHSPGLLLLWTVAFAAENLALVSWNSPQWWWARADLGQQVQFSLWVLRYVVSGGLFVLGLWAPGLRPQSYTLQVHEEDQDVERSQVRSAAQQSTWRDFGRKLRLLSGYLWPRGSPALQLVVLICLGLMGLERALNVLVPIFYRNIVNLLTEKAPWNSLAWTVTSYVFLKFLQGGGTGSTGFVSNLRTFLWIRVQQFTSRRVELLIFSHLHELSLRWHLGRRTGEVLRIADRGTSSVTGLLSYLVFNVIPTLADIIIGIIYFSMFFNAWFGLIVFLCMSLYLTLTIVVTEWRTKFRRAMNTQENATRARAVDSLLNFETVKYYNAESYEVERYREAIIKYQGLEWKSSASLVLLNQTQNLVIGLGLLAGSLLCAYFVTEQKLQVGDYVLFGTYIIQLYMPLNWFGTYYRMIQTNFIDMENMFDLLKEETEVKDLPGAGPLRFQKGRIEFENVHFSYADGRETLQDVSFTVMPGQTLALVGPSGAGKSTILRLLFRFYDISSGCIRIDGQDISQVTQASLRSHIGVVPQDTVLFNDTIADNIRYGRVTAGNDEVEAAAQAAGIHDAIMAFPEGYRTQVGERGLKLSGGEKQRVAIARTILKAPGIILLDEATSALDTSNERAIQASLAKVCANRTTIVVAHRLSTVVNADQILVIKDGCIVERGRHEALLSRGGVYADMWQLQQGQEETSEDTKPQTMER
The nature of assay [16]: AML differentiation inducers, ER-HoxA9 marrow cells – cell-based, GFP/MAC1 double positive, flow cytometry, validation set, primary screen (AID 588685;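 active = differentiation response of at least 50%, scaled between solvent and reference control, from cells with both markers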;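 also: compound exposure lasts four days before antibody staining and flow analysis; 0% = DMSO wells and 100% = 5 µM fulvestrant positive control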). To be noted: stronger effect = higher value, normalized: vehicle 0, fulvestrant 100.

The structures appear in SMILES notation. Results filed as inconclusive are left out. Calls of active or inactive are those of the source. Rule as the data show it, unless noted: active = percent of DMSO control GFP below about 86%; inactive = the rest, inconclusive results apart.

Sequence of AP-2 complex subunit beta (Homo sapiens) (P63010 whole entry, looked up, the tested form may be a part, one chain of several): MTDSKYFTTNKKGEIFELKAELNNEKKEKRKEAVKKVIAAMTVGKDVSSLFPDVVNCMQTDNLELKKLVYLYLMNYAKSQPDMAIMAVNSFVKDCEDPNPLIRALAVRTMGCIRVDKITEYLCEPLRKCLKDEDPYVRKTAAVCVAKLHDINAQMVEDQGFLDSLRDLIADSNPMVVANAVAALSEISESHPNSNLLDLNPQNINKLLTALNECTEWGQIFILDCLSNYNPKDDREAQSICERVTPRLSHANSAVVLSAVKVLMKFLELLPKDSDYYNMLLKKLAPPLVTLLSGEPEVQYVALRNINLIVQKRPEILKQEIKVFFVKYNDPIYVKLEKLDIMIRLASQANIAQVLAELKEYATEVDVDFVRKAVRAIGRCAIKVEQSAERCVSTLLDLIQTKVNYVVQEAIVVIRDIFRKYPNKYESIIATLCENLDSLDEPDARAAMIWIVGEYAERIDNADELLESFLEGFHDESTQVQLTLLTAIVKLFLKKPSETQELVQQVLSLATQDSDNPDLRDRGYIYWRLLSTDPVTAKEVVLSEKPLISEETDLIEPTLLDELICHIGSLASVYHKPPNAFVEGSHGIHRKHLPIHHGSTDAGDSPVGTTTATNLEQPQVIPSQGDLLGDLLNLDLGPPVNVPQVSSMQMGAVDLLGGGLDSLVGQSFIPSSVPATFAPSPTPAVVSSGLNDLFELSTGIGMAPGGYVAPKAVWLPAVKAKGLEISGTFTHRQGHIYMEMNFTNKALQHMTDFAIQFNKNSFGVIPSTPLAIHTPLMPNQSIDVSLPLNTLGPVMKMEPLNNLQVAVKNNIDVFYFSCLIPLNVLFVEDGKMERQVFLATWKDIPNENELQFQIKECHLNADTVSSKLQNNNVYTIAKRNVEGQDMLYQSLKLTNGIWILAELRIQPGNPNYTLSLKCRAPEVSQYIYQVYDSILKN
Sequence of Integrin beta-1 (Homo sapiens) + Integrin alpha-4 (Homo sapiens) (P05556 whole entry, looked up): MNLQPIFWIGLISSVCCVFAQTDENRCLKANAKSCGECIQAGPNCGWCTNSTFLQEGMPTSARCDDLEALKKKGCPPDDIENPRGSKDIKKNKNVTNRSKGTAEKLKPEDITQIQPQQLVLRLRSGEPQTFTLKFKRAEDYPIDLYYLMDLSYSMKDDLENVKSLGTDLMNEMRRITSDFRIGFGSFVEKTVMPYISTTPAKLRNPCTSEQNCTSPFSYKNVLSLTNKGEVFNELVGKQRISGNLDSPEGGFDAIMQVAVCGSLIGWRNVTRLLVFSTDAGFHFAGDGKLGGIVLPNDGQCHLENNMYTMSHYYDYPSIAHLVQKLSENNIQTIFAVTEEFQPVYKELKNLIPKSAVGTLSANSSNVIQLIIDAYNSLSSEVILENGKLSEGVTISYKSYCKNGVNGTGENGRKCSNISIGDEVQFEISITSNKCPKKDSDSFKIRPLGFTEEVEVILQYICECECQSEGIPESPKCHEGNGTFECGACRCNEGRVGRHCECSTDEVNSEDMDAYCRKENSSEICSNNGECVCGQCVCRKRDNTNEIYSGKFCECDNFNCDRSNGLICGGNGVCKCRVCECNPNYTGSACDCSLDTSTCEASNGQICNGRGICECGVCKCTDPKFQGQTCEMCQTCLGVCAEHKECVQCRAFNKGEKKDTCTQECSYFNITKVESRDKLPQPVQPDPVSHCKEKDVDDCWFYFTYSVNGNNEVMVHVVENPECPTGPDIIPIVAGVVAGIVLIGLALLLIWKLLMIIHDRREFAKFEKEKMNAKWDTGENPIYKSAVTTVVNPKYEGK
Sequence of Integrin beta-1 (Homo sapiens) + Integrin alpha-4 (Homo sapiens) (P13612 whole entry, looked up): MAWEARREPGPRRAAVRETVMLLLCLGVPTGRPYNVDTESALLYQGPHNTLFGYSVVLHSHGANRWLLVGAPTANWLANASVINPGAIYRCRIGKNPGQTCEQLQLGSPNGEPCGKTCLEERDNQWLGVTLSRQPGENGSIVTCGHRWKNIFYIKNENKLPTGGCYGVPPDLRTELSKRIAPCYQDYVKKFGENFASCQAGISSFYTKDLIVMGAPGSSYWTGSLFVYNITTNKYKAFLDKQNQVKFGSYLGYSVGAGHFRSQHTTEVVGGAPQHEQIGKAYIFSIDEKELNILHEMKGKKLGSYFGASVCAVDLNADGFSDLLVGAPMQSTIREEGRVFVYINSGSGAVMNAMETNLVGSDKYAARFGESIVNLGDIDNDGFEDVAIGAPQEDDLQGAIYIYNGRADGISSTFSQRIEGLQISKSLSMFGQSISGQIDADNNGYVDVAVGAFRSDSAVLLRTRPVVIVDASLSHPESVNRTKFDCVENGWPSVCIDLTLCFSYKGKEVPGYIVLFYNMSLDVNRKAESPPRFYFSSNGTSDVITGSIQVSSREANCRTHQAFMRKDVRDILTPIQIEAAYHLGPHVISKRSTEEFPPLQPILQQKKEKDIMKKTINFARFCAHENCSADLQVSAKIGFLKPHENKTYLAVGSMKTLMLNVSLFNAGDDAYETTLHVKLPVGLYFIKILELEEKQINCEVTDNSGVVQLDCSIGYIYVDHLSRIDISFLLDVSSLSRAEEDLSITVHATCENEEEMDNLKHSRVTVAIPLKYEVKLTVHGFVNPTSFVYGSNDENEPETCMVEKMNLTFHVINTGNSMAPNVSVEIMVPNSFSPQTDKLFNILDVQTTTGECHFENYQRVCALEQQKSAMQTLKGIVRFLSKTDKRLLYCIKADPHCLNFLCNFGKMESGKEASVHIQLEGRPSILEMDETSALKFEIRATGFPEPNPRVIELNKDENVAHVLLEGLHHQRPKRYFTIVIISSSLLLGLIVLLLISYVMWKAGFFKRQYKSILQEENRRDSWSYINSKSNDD

Take `Cc1cccc(C(=O)c2cccc(C)c2)c1`: in [1], the percent of DMSO control GFP is 105% (inactive). For the same molecule, the results for the GFP response vs DMSO in assay [2] and in assay [4] were 103% (inactive) and 105% (inactive), respectively. In addition, in [3], the percent response of DMSO control is 109% (inactive). The GFP response, % of DMSO in assay [5] is 105% (inactive). Moreover, in assay [6], the double positive events worked out at 56%. Further, in assay [6], the vesicle binding response was 45.4% (inactive). Moreover, the inhibition in assay [7] is 12% (inactive); in [11] it was -6.55% (inactive); in assay [15] it was 1% (inactive). The superoxide response (% of plate) in assay [8] was 104% (inactive). The aptamer binding inhibition in assay [9] was 0% (inactive). The response in assay [10] was -8.97% (inactive); in assay [12] it was 1.1% (inactive). The binding (% of control) in [13] was 98.7% (inactive). Further, the efflux inhibition (fraction of control) in assay [14] is -0.17 (inactive). Also, in assay [16], the differentiation response is -7.57% (inactive).
On to `CN(C)C(=O)CCCCCCCCC(=O)N(C)C`, for which, in assay [1], the percent of DMSO control GFP was 90.6% (inactive). Besides, the results for the GFP response vs DMSO in assay [2] and in assay [4] were 146% (active) and 79.2% (inactive), respectively. Further, the percent response of DMSO control in assay [3] is 107% (inactive). The GFP response, % of DMSO in assay [5] is 93.3% (inactive). Further, the double positive events in [6] is 64.1%. In addition, the vesicle binding response in assay [6] is 194% (inactive). Besides, the inhibition was 7.43% (inactive) in assay [7], 12.9% (inactive) in assay [11] and 6% (inactive) in assay [15]. Also, the superoxide response (% of plate) in assay [8] was 81.8% (inactive). Also, in assay [9], the aptamer binding inhibition was 5% (inactive). The response in assay [10] is 3.92% (inactive); in assay [12], -5.22% (inactive). Further, the binding (% of control) in [13] was 101% (inactive). The efflux inhibition (fraction of control) in assay [14] was 0.16 (inactive). Further, the differentiation response in [16] was 1.64% (inactive).
Regarding `OCC1CCN(Cc2cn(Cc3ccccc3)nc2-c2cc3ccccc3o2)CC1`, in assay [1], the percent of DMSO control GFP was 106% (inactive). Also, the values for the GFP response vs DMSO in [2] and in assay [4] were 97.2% (inactive) and 79.5% (inactive), respectively. Besides, the percent response of DMSO control in assay [3] was 97.8% (inactive). Further, the GFP response, % of DMSO in assay [5] is 102% (inactive). This molecule had a double positive events in assay [6] of 60.9%. In addition, in assay [6], the vesicle binding response was 203% (inactive). Also, the inhibition is 18.2% (inactive) in assay [7], 5.6% (inactive) in assay [11] and 20% (inactive) in assay [15]. For the same molecule, in [8], the superoxide response (% of plate) was 99.1% (inactive). Moreover, the aptamer binding inhibition in assay [9] was -3% (inactive). Also, the response in [10] is 21% (inactive); in [12], -6.29% (inactive). The binding (% of control) in [13] is 98.5% (inactive). For the same molecule, the efflux inhibition (fraction of control) in [14] was 0.52 (active). For the same molecule, the differentiation response in assay [16] is 10% (inactive).
With `Cc1ccc(Nc2ncccc2C(=O)O)cc1C`, in assay [1], the percent of DMSO control GFP is 90.6% (inactive). In addition, the figures for the GFP response vs DMSO in assay [2] and in assay [4] were 123% (inactive) and 80.3% (inactive), respectively. Further, the percent response of DMSO control in assay [3] is 103% (inactive). In addition, the GFP response, % of DMSO in assay [5] was 94.7% (inactive). Moreover, the double positive events in assay [6] turned out to be 64.4%. In addition, the vesicle binding response in assay [6] was 264% (inactive). Besides, the figures for the inhibition in [7], in assay [11] and in assay [15] were 8.4% (inactive), -7.34% (inactive) and 15% (inactive), respectively. In addition, the superoxide response (% of plate) in assay [8] was 114% (inactive). For the same molecule, in assay [9], the aptamer binding inhibition was 2% (inactive). The response in assay [10] was 0.08% (inactive); in assay [12], -0.86% (inactive). Moreover, the binding (% of control) in assay [13] is 105% (inactive). For the same molecule, in assay [14], the efflux inhibition (fraction of control) is -0.31 (inactive). Besides, the differentiation response in [16] was 6.55% (inactive).
For `CN(C)CCOCCOc1ccc(Cl)cc1Br`, in [1], the percent of DMSO control GFP was 93.7% (inactive). In addition, the values for the GFP response vs DMSO in assay [2] and in assay [4] were 119% (inactive) and 77% (inactive), respectively. Moreover, in assay [3], the percent response of DMSO control is 101% (inactive). Besides, the GFP response, % of DMSO in [5] is 90.3% (inactive). Moreover, in assay [6], the double positive events was 47.1%. In addition, the vesicle binding response in assay [6] was 160% (inactive). In addition, the inhibition in assay [7] is -2.27% (inactive); in assay [11], -6.43% (inactive); in assay [15], 4% (inactive). Also, in assay [8], the superoxide response (% of plate) is 97.8% (inactive). Moreover, in assay [9], the aptamer binding inhibition was -6% (inactive). For the same molecule, the response in [10] is -10% (inactive); in [12] it was 1.08% (inactive). Moreover, the binding (% of control) in assay [13] is 105% (inactive). The efflux inhibition (fraction of control) in assay [14] was 0.09 (inactive). Also, the differentiation response in assay [16] is 13.1% (inactive).
For `CC(=O)Nc1nnc(S(N)(=O)=O)s1`, the percent of DMSO control GFP in [1] was 102% (inactive). Besides, the results for the GFP response vs DMSO in assay [2] and in assay [4] were 95.1% (inactive) and 88.1% (inactive), respectively. Further, the percent response of DMSO control in assay [3] is 116% (inactive). In addition, the GFP response, % of DMSO in assay [5] was 102% (inactive). Further, the double positive events in assay [6] turned out to be 62.4%. Moreover, the vesicle binding response in assay [6] is 1080% (inactive). Moreover, the results for the inhibition in assay [7], in [11] and in assay [15] were 17.2% (inactive), -5.06% (inactive) and 16% (inactive), respectively. Further, in assay [8], the superoxide response (% of plate) is 111% (inactive). The aptamer binding inhibition in assay [9] was 5% (inactive). Also, the response in assay [10] is -4.02% (inactive); in assay [12], 0.12% (inactive). Besides, in assay [13], the binding (% of control) was 102% (inactive). For the same molecule, in assay [14], the efflux inhibition (fraction of control) is 0.05 (inactive). In assay [16], the differentiation response is 6.11% (inactive).

The inhibition is the relative decrease from the control value, in per cent.

These data come from PubChem BioAssay.
